Laboratory results taken from the supplement of paper PMC6555819.

Columns and labels:
Assay in all cases: PBM binding z-score (relative to random genomic background probes); higher = stronger binding; sequences stand for … in GC…GCGATTGACAGCGTAGAATGAAGG
[1] = system: RARb homodimer (NR concentration 270 nM)
Outline: (§1)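 Ligand-free nuclear receptor dimers were bound for 1 h to custom Agilent 4×180K protein-binding microarrays. Detection used antibodies against each partner (one per run). Binding z-scores rest on regression-normalized fluorescence, with random background probes as the reference.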

[2] = system: RARg:RXRa (NR concentration 270 nM, RXRa partner concentration 90 nM)
Outline: as §1

[3] = system: RARg homodimer (NR concentration 270 nM)
Outline: as §1

[4] = system: RXRa DBDmut IVT, anti-RXR (DBD mutation: RXRa K156A/R161A, NR concentration 90 nM)
Outline: as §1

[5] = system: RXRa homodimer (NR concentration 180 nM)
Outline: as §1

[6] = system: THRa:RXRa (NR concentration 90 nM, RXRa partner concentration 90 nM)
Outline: as §1

[7] = system: THRa homodimer (NR concentration 90 nM)
Outline: as §1

[8] = system: VDR homodimer (NR concentration 270 nM)
Outline: as §1

| Sequence | PBM binding z-score [1] | PBM binding z-score [2] | PBM binding z-score [3] | PBM binding z-score [4] | PBM binding z-score [5] | PBM binding z-score [6] | PBM binding z-score [7] | PBM binding z-score [8] |
| --- | --- | --- | --- | --- | --- | --- | --- | --- |
| TCATACAGGTAATACAGGTGAAAGTCGGCATCTA | 0.84 | 0.731 | 0.586 | 1.65 | 1.23 | 1.18 | 0.583 | 0.391 |
| CATTACGGGTCACGAGGTTATAGCACGACGAGCG | 4.22 | 6.35 | 5.8 | 2.21 | 8.02 | 3.82 | 1.56 | 2.52 |
| CCTCAGAGGACAGAAGGTCAGAGCTGTCCGCTTT | 3.51 | 3.95 | 3.91 | 0.625 | 2.1 | 1.95 | -0.0422 | 0.12 |
| AGAACGGGGGCAATGAGTTGATAGCACGGGTGGC | 1.83 | 2.87 | 2.43 | 3.17 | 2.3 | 2.45 | 1.33 | 5.08 |
| CAGACTAGGTCACCGGAAGGTCAAAGTCCGCATG | 5.55 | 8.29 | 7.56 | 1.74 | 6.56 | 4.37 | 2.62 | 3.42 |
| GGAACGAGGGCATTCGTGTTGATAGCATGGCGAT | 0.43 | 0.848 | 1.23 | 3.26 | 0.575 | 0.978 | -0.391 | 1.87 |
| CGTCCAAGGTCATAGGAGGTCAGTGAAGACAGAT | 5.19 | 6.63 | 7.12 | 3.93 | 6.4 | 5.42 | 3.01 | 4.13 |
| CCTTACGAGTCACGAGGTTATAGCACGACGAGCG | 1.11 | 1.27 | 1.04 | 0.554 | 1.8 | 1.9 | 1.19 | 1.26 |
| AATACAGTGTCACTAGGCCAGAGTAGGTACGAAT | 0.565 | 0.553 | 0.864 | 0.0246 | 0.185 | 0.145 | -0.314 | 0.0225 |
| ATCGAAAGGTCGAAGGGGAGTATACCCACCCGAA | 2.2 | 3.86 | 3.58 | 0.681 | 4.21 | 1.73 | -0.345 | 0.649 |
| AGTCAAAGTTCATCTAGGTAACGTGAGATATGCT | 3.97 | 5.63 | 6.26 | 4.74 | 4.89 | 3.05 | 0.297 | 4.95 |
| TGAATGAGGTCATAAGATCAGGGAACGTTGCAAA | 3.34 | 5.65 | 5 | 3.74 | 5.88 | 3.85 | 2.43 | 3.77 |
| GCTGCGAGGTCAGGTTGGTCAGCTAACGGGTACG | 3.93 | 4.9 | 5.27 | 3.04 | 4.52 | 3.7 | 2.31 | 2.88 |
| TCATATAGGTAATACAAGTGAAAGTCGGCATCTA | 0.148 | 0.857 | 0.72 | 2.07 | 1.23 | 0.601 | 0.0151 | 0.435 |
| CTACCAAGGTTAACAAGGTCGTTGATTACTATTC | 2.69 | 2.82 | 2.39 | 2.35 | 2.98 | 3.39 | 1.93 | 3.98 |
| GCTCGGAGGACAAGGTCCGAGCTTTGTCCGTAGA | 0.2 | -0.185 | 0.242 | -0.26 | -0.792 | 0.554 | -0.414 | -0.775 |
| TCAGACAGGTGACGGTAACTCAGGTACGCAGTCG | 0.517 | 0.188 | 0.328 | 0.683 | 0.84 | 0.492 | 0.00718 | -0.0333 |
| CGTCCGAGGTCAGCAGGTCAGTGAAAGCGACGTG | 4.89 | 6.81 | 7.31 | 2.99 | 6.26 | 4.09 | 2.53 | 2.44 |
| GGAACGAGGGCAAGTTGATAGCCGAGTTTGATGG | 1.56 | 1.84 | 2.12 | 2.37 | 0.956 | 1.22 | -0.266 | 1.92 |
| CGAACTAGGTCATCCAGCACAGTGAATACATTGA | 2.79 | 4 | 4.55 | 2.13 | 2.92 | 2.85 | 1.13 | 1.16 |
| ACTAGTTGGTCAGCTGAGGACACACACAATTCGG | 1.64 | 1.18 | 1.82 | 0.558 | 0.282 | 4.7 | 4.2 | 0.259 |
| TCTATTAGTTGAAGGGCAACCGCCGAGTCCGTTT | 1.41 | 0.448 | 0.651 | 1.57 | 0.559 | 0.213 | 0.417 | 1.86 |
| AGACTGAGGTTATACGTAGATCAGGGAAGAAAGT | 0.864 | 1.64 | 1.03 | 1.44 | 2.09 | 2.01 | 0.684 | 0.49 |
| TTACCAAGGTGAAGGTCGATGATCCCTCTGTAGA | 1.64 | 1.22 | 1.39 | -0.217 | 1.4 | 2.05 | 0.572 | 0.0587 |
| CGTCCAAGGTCAGAGAGGTCCGTGAATGCCGAGT | 3.81 | 4.45 | 5.28 | 2.56 | 3.48 | 3.5 | 1.77 | 2.04 |
| ATATGTAGGCTAGCTGGGGTCATTCAGACTAGGC | 3.02 | 3.59 | 1.99 | 1.43 | 4.96 | 4.2 | 2.76 | 3.63 |

| Sequence | PBM binding z-score [1] | PBM binding z-score [2] | PBM binding z-score [3] | PBM binding z-score [4] | PBM binding z-score [5] | PBM binding z-score [6] | PBM binding z-score [7] | PBM binding z-score [8] |
| --- | --- | --- | --- | --- | --- | --- | --- | --- |
| CGTCAAAGTTCAAGGTAACCTAACAGAAAGCAGC | 4.17 | 5.43 | 6.2 | 4.3 | 4.71 | 3.19 | 1.38 | 2.84 |
| TCTAGTGGGTCACGGAGGTCACACACGACGGGTA | 4.95 | 6.73 | 7.18 | 1.53 | 7.69 | 4.26 | 2.34 | 6.17 |
| CCTGCTAGGTCATGGTTAGCTAATCTACAGTATG | 2.79 | 4.02 | 4.34 | 1.43 | 2.52 | 2.99 | 1.03 | -0.043 |
| CGTCCAAGGTCAGCTGGTCAGTGAAAGCGACGTG | 3.87 | 5.3 | 6.1 | 2.64 | 3.99 | 3.46 | 1.76 | 0.478 |
| GCGACTGGGGCTTCAGCAGGTTACCATAACTTAA | 0.521 | -0.404 | -0.463 | -0.297 | 0.00147 | 0.733 | -0.0641 | -0.284 |
| CCTGCTAGGTCAGTGGTCAGCTAAAGCAGCTCGC | 2.63 | 2.56 | 3.82 | 0.821 | 0.693 | 1.51 | 0.454 | -0.319 |
| ATCTCAAGGTAACAAGTTCAGTGAAAGAGAGGAC | 2.19 | 1.79 | 1.79 | 1.34 | 1.23 | 2.16 | 1.54 | 2.9 |
| TCTACTAGGTCAGTTGGTCAGCTAACGAGCTGCC | 2.91 | 2.74 | 3.58 | 1.19 | 1.24 | 1.28 | 0.622 | 0.162 |
| CCTTACGGGTAAAGGTTATAGCACGGGTGGTACG | 1.5 | 2.02 | 1.06 | -1.08 | 2.34 | 1.31 | 0.0229 | 0.43 |
| CCTGCTGGGCCAAAGGTCATTGATTCCAATGCTC | 4.53 | 5.82 | 4.91 | 1.48 | 6.37 | 3.2 | 0.638 | 2.24 |
| AGAATGAGGTTACCAAAGAACAGGGAAACGCTTG | 0.612 | 1.93 | 1.35 | 0.909 | 2.36 | 2.59 | 0.733 | 0.342 |
| GCAAGCAGGCCATTTGGGTCACTCAATGACGGGC | 1.76 | 0.948 | 1.18 | -0.0801 | 0.769 | 1.79 | 0.53 | 0.402 |
| AGAACGAGGGCAATGAGTTGATAGCGCGGGTGGC | 0.949 | 0.964 | 1.44 | 2.34 | 0.602 | 0.756 | -0.205 | 3.3 |
| CGTCCAAGGTCAAACGTCAGTGAAGAGATGACGG | 3.94 | 6.09 | 6.4 | 3.98 | 6.29 | 3.76 | 2.1 | 3.22 |
| CCTATTAGTTGACCATAAGGGCAACTGAAGCTCG | 2.04 | 1.5 | 1.31 | 0.724 | 0.69 | 1.99 | 1.28 | 0.824 |
| TGAATGAGGTTATAAGATCAGGGAGCGTTGCAAA | -0.251 | 1.37 | 0.756 | 0.685 | 1.8 | 1.61 | -0.245 | 0.229 |
| AGAATGAGGTTATACGTAGAACAGGGAAGAAAGT | 0.739 | 1.6 | 1.14 | 1.5 | 2.13 | 2.04 | 0.323 | 1.03 |
| CAAACTAGGTCAAGTGGTCAAAGTCCGCTTCCCG | 4.26 | 4.95 | 5.48 | 1.85 | 3.76 | 3.16 | 1.43 | 1.08 |
| ATATGTAGGTTATCGGGTCGTTCAGTTTGCGCAT | 1.68 | 1.39 | 1.28 | 1.06 | 1.57 | 1.93 | 1.55 | 2.55 |
| TCTTGTAGATCAATGGTTAAGAAAGCCGAAGCCT | -0.529 | -0.0652 | -0.444 | 0.768 | 0.123 | -0.193 | -0.412 | -0.25 |
| CCTAGTTCGTCAGGAGGTCACACACCGGATATGA | 4.54 | 6.37 | 4.42 | 3.1 | 4.83 | 3.92 | 2.68 | 4.2 |
| CCTAGTTGGTCAGGAGGTCACTCACCGGATATGA | 3.92 | 4.48 | 3.73 | 0.697 | 3.58 | 3.17 | 2.09 | 2.45 |
| GCGACTGGGGCAAAGCAGGTTAACATAAGGTTGG | 1.27 | 0.386 | 0.747 | -0.0641 | 0.513 | 3.19 | 0.0848 | -0.0745 |
| CGTCCAAGGTCAGCAGGTAAGTGAAAGCGACGTG | 3.74 | 5.27 | 5.92 | 2.48 | 3.94 | 3.46 | 2 | 0.856 |
| ATATGTAGGTTAGCTGGGGTCATACAGACTAGGC | 3.9 | 4.36 | 3.32 | 1.64 | 6.14 | 5.18 | 3.83 | 4.09 |
| GCTGCTAGGTCAACTGTTGGTCAGCTAAAGCTCG | 3.66 | 5.23 | 5.32 | 1.66 | 3.12 | 2.84 | 0.983 | -0.34 |
